Compound activity (PubChem)
Gal4-VP16 FLuc: counter-screen for ROR gamma inhibitors: Gal4-VP16 reporter; 3.5% of 310,000 active; Potency, µM (series often up to 53.6 µM), usual class: inhibitors; Drosophila S2 Gal4-VP16 UAS-luciferase, luminescence, 20 h;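 note: Gal4-VP16 expression switched on by copper sulfate through the metallothionein promoter; nearly all actives have a fitted effect of over 50% in size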
TSHR antagonist: human thyrotropin receptor antagonism. P16473. TSHR-expressing cells, TSH-stimulated cAMP HTRF, 2 h; hits give low values. activity change, negative = inhibition, % at 11.5 µM. 0.2% of 330,000 active;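 active = activity change below a set negative limit, meaning inhibition stronger than a set level, cut at about -70% in these data; inconclusive = activity change between two set negative limits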
Target sequence (P16473 whole entry, looked up): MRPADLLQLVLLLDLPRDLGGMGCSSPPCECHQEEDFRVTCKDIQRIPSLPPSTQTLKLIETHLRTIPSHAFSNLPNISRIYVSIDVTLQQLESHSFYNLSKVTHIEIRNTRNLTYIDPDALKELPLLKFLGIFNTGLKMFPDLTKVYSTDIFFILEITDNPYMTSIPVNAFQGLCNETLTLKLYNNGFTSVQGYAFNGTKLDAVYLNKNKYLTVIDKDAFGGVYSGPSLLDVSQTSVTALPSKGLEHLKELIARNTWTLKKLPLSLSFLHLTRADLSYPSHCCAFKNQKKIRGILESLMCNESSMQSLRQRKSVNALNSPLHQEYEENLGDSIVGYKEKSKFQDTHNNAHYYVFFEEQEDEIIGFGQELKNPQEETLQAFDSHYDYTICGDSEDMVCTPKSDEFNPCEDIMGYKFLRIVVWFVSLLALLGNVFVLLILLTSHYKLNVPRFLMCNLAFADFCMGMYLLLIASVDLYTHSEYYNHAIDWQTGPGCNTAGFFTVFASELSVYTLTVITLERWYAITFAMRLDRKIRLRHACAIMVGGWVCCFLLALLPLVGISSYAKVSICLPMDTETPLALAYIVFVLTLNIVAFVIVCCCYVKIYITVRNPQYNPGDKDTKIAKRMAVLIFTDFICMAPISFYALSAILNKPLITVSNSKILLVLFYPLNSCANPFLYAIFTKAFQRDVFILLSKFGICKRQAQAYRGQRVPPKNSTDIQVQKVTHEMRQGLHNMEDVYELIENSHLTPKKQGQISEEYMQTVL
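TSHR-expressing cells were treated with compounds, then stimulated with TSH at EC80 (4nM final) for 2 hours at 37 deg C. Cellular cAMP was measured by HTRF competition between lysate cAMP and cAMP-d2 for a cryptate-labelled anti-cAMP antibody.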
ELG1 repair inh: ELG1-dependent DNA repair inhibition; HEK293T ELG1-luciferase reporter, luminescence, 16 h; DNA damage induced by 5-fluorouridine; Potency, µM (titrated, usually from 46.1 µM), actives largely listed as inhibitors; 2.3% of 330,000 active; note: nearly all actives have a fitted effect of over 55% in size
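In this reporter screen, reduction of luminescence relative to DMSO vehicle indicated activity. Compounds and 5-fluorouridine were added together to 2,000 cells per well, incubated for 16 hr at 37 °C, then developed with ONE-Glo.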
RORgamma inh: ROR gamma (mouse) transcription inhibition | P51450 | 5.4% of 310,000 active | Potency, µM (top dose mostly 53.6 µM), most hits filed as inhibitors | Drosophila S2 Gal4-RORgamma UAS-luciferase reporter, 20 h | AID 2551; note: nearly all actives have a fitted effect of over 60% in size
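In this cell-based reporter format, copper sulfate (700 uM final) drives Gal4–ROR gamma fusion expression from a metallothionein promoter in Drosophila Schneider cells; compounds preincubated 1 hr, reporter read after 20 hr at ambient temperature.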
FBPA coupling cs: counter-screen for Giardia aldolase inhibitors: coupling enzyme system. coupling enzyme system counterscreen, AmpLite Red fluorescence. activity change, negative = inhibition, % at 58.2 µM, hits read low. 0.67% of 290,000 active. AID 2472; in the data active = activity change below about -30%
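Compounds tested against the coupling enzymes alone at 57.5 uM final; readout was AmpLite Red fluorescence (525/598 nm) after 20 min at RT.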
Each line names hits and unclear results; the compound was inactive in the other large screens; ! = a repeat was not active. Most compounds without a hit are left out; they make up all but 8% or so of the library. Unless noted, calls come from the whole dose curve; as a rule, active = well fitted curve in the direction sought with a large enough effect; inconclusive = small, poorly fitted or top-dose-only effect, or another doubt; inactive = no such curve, though single readings can be large; an effect the other way counts as inactive or inconclusive.

O=C1C(NS(=O)(=O)c2ccc(Cl)cc2)=C(N2CCCCC2)C(=O)c2ccccc21	Gal4-VP16 FLuc inconclusive, FBPA coupling cs -34
CCOc1ccccc1N1CCN(C(=O)c2cc(S(=O)(=O)N3CCCCC3)ccc2C)CC1	ELG1 repair inh inconclusive (no result: Gal4-VP16 FLuc, RORgamma inh, FBPA coupling cs)
COc1ccc(CCN2CCC(Nc3nc4ccccc4n3Cc3ccc(F)cc3)CC2)cc1	Gal4-VP16 FLuc inconclusive, RORgamma inh 14.1µM!
COc1cccc(CC2(CO)CCCN(Cc3ccc(CO)o3)C2)c1 (stereo not drawn)	none
CCOC(=O)C1=C(CC)Nc2ccccc2N=C1NC(=O)c1oc2ccccc2c1C	ELG1 repair inh inconclusive
CC(C)OCC(O)CN1CCN(CCN2C(=O)c3cccc4cccc(c34)C2=O)CC1 (stereo not drawn)	none
CC(=O)c1ccc(N2CCN(CC(=O)N(C3CC3)C3CCS(=O)(=O)C3)CC2)c(F)c1 (stereo not drawn)	none (no result: Gal4-VP16 FLuc, RORgamma inh, FBPA coupling cs)
COc1cccc(-c2nnc3n2N=C(c2cc(OC)ccc2OC)CS3)c1	ELG1 repair inh 18µM, RORgamma inh inconclusive
COc1ccc(CNC(=O)C(C)OC(=O)c2cccs2)cc1 (stereo not drawn)	TSHR antagonist -100.9
Cc1cccc(/C=N/NC(=O)CN2CCCCCCC2)c1	none
COc1cc(NC(=S)NC(=O)c2ccccc2C)ccc1NC(=O)c1cccs1	Gal4-VP16 FLuc 8.9µM, ELG1 repair inh 13µM, RORgamma inh 2.5µM
CC(C)N=C(NS(=O)(=O)c1ccccc1)C(Cl)(Cl)Cl	Gal4-VP16 FLuc inconclusive, ELG1 repair inh 5.2µM, RORgamma inh 7.1µM
COc1ccc(C(=O)N2CCC3(CC2)CN(Cc2ccc(C#N)cc2)C3)cc1	none (no result: TSHR antagonist, ELG1 repair inh)
COc1ccc(CNC(=O)c2cccc(S(=O)(=O)N3CCCCC3)c2)cc1OC	ELG1 repair inh inconclusive (no result: Gal4-VP16 FLuc, RORgamma inh, FBPA coupling cs)
COc1ccc(OC)c(N(C)S(=O)(=O)c2ccc3c(c2)N(C(C)=O)CCO3)c1	none
COc1ccc2cc(-c3cc(C(=O)OCC(=O)Nc4c(C)n(C)n(-c5ccccc5)c4=O)c4ccccc4n3)ccc2c1	Gal4-VP16 FLuc inconclusive, ELG1 repair inh inconclusive, RORgamma inh 7.1µM
COC(=O)CN1C(=O)COc2ccc(S(=O)(=O)N3CCCC3)cc21	TSHR antagonist -135
C#CC(N)CCC(=O)O (stereo not drawn)	none (no result: Gal4-VP16 FLuc, ELG1 repair inh, RORgamma inh, FBPA coupling cs)
CCN(CC)S(=O)(=O)c1ccc(NN)nc1	Gal4-VP16 FLuc 18µM, ELG1 repair inh inconclusive, RORgamma inh 4.5µM
COC(=O)CC1(C(=O)OC)Oc2ccc(Br)cc2C(=O)N1c1ccc(Br)cc1Cl (stereo not drawn)	Gal4-VP16 FLuc inconclusive, ELG1 repair inh 23µM, RORgamma inh inconclusive
O=C(NCC1COc2ccccc2O1)C1CCCN(S(=O)(=O)c2cccc3cccnc23)C1 (stereo not drawn)	ELG1 repair inh 14.6µM
CCOC(=O)N1CCN(C(=O)CCc2ccccc2)CC1	TSHR antagonist -128
COC(=O)C1=C(C(=O)OC)[C@@H]2N(C)c3ccc(OC)cc3[C@@]23C[C@@H](C(=O)OC)N(C(=O)c2cc(C)oc2C)C3=N1	none (no result: Gal4-VP16 FLuc, TSHR antagonist, ELG1 repair inh, RORgamma inh)
O=C(/C(Cl)=C/Nc1ccc(Br)cn1)C(F)(F)F	ELG1 repair inh inconclusive
COc1ccc(-c2cc(C(=O)Nc3c(C)n(C)n(-c4ccccc4)c3=O)c3ccccc3n2)cc1	ELG1 repair inh 16µM
CCCn1c(CCc2ccccc2)n[nH]c1=S	Gal4-VP16 FLuc 18µM, RORgamma inh 7.1µM
CC#CCN1c2ccccc2[C@]23C[C@@H](C(=O)OC)N(S(=O)(=O)c4cccs4)C2=NC(C(=O)OC)=C(C(=O)OC)[C@H]13	none (no result: Gal4-VP16 FLuc, TSHR antagonist, ELG1 repair inh, RORgamma inh)
O=C(O)c1cc(/C=C/C(=O)c2cc(F)ccc2O)c2c(c1)COCO2	Gal4-VP16 FLuc 10µM, ELG1 repair inh inconclusive, RORgamma inh 13µM
COc1cccc(/C=N/n2c(C3CCCCC3)n[nH]c2=S)c1O	Gal4-VP16 FLuc 13µM, RORgamma inh 10µM
CCC1=C2CC[C@H]3C(=O)N(C)C(=O)[C@H]3[C@H]2[C@@]2(Cc3ccccc3)C(=NCCc3c[nH]c4ccccc34)OC(=O)N2C1=O	none (no result: TSHR antagonist, ELG1 repair inh)
COc1ccc2nc3c(c(-c4ccccc4)c2c1)CCC3	Gal4-VP16 FLuc 18µM!, ELG1 repair inh inconclusive, RORgamma inh 11µM
CCc1ccc(NC(=S)N2CCN(c3cccc(OC)c3)CC2)cc1	Gal4-VP16 FLuc inconclusive, ELG1 repair inh inconclusive, RORgamma inh 13µM
COc1cccc(N2CCN(C(=O)c3oc4ccccc4c3NC(=O)Cc3ccc(OC)c(OC)c3)CC2)c1	ELG1 repair inh 16µM (no result: FBPA coupling cs)
COc1ccccc1CNC(=O)c1ccc(CS(=O)(=O)c2ccc(C)cc2)o1	none
O=[N+]([O-])c1cc(CN2CCCC2)ccc1Sc1ccc(Cl)cc1	none
COC(=O)c1cc(S(=O)(=O)NC2CCC(C)CC2)cn1C (stereo not drawn)	none (no result: FBPA coupling cs)
CCN(CC)c1ccc2c(c1)C(=O)N(C)C2=O	ELG1 repair inh inconclusive (no result: Gal4-VP16 FLuc)
O=S(=O)(c1cccc(S(=O)(=O)N2CCCC2)c1)N1CCCCC1	none
Cc1nn(-c2nc3ccccc3[nH]2)c(=O)c2ccccc12	Gal4-VP16 FLuc 0.316µM, ELG1 repair inh inconclusive, RORgamma inh 0.178µM
COc1ccc(C2=NC(c3ccccc3)CO2)cc1 (stereo not drawn)	Gal4-VP16 FLuc 12.6µM, ELG1 repair inh inconclusive, RORgamma inh 10µM
COC(=O)N/N=C/c1cccc([N+](=O)[O-])c1	none
O=[N+]([O-])c1ccc(S(=O)(=O)NNC(=S)NCCc2ccccc2)cc1	Gal4-VP16 FLuc 11µM, ELG1 repair inh inconclusive, RORgamma inh 8.9µM (no result: FBPA coupling cs)
CC(=O)Nc1ccc(Nc2cc(C)nc3c(-c4ccc(Cl)cc4)c(C)nn23)cc1	Gal4-VP16 FLuc 7.08µM, RORgamma inh 11.2µM
O=C1c2ccccc2C(=O)N1CCc1nc2ccccc2c(=O)n1Cc1ccco1	ELG1 repair inh 21µM
COc1ccc(/C=C/C(=O)Nc2ccc(S(=O)(=O)N3CCOCC3)cc2)c(OC)c1	ELG1 repair inh 23.1µM (no result: Gal4-VP16 FLuc, RORgamma inh, FBPA coupling cs)
O=C(NC1=NCCS1)c1cc(-c2ccc(-c3ccccc3)cc2)nc2ccccc12	Gal4-VP16 FLuc 5µM, ELG1 repair inh inconclusive, RORgamma inh 3.5µM
OCCNCCCOc1cccc(Cl)c1Cl	none (no result: TSHR antagonist, ELG1 repair inh)
Cc1ccc(-c2nc(-c3cccnc3)sc2CC(=O)Nc2ccc3nc(C)sc3c2)cc1	ELG1 repair inh 18µM, RORgamma inh inconclusive
CCOC(=O)CNC(=O)/C=C/c1ccc2c(c1)OCO2	ELG1 repair inh inconclusive
CCOc1ccc(N2CC(C(=O)Nc3ccccc3C(=O)NC3CC3)CC2=O)cc1 (stereo not drawn)	none
Cc1ccc(S(=O)(=O)Cc2ccc(C(=O)N3CCN(c4ccc(F)cc4)CC3)o2)cc1	ELG1 repair inh 23.1µM
Cc1ccc(-c2nc(CC(=O)Nc3cccc(S(=O)(=O)NC4=NCCC4)c3)cs2)cc1	none (no result: Gal4-VP16 FLuc, RORgamma inh, FBPA coupling cs)
